INHIBITION data for 53 molecules are collected here from ChEMBL document CHEMBL4513216, “Probing the Open Global Health Chemical Diversity Library for Multistage-Active Starting Points for Next-Generation Antimalarials” (ACS Infect Dis, 2020).

The campaign covered roughly 69,000 compounds. About 8,600 (12%) showed an effect of 50% or more. Only a selection was taken, and strong results are over-represented in it overall.

The assay has as its system Plasmodium berghei. Description: Screen against P. berghei liver stage (PbLuc), transformed with Luciferase, at 10uM. It is filed as functional, HepG2. Conditions: tested at 10 uM.
`CC(C)N1CCC(N2CCN(C3CCCCC3)CC2CCO)CC1` (stereo not drawn): the INHIBITION was 22%. With `Cc1nc[nH]c1-c1nccn1CCN1CCOC1=O` the figure was 55.5%. Then `CCOC(=O)CN1CCC2(CC1)CC(=O)c1ccc(OC)cc1O2`, with 72.4%. Then `Cc1cnc(C(=O)N2CCN(Cc3csc(C)n3)CC2)cn1`, with -26.1%; and `Cc1ccc(N2CC[C@]3(O)CCN(CCN4CCCC4=O)C[C@@H]3C2)nn1`, with -2.25%. With `CCn1c(C)nnc1SCCNC(=O)c1cnc(C(C)(C)C)nc1O`, the INHIBITION was 23.6%. With `CCNc1ncc(C(=O)N(C)C(C)c2ccc3c(c2)OCCO3)cn1` (stereo not drawn) the figure was 15.8%. Then `CN(C)S(=O)(=O)N1CC[C@]2(C[C@H](Oc3cccnc3)CO2)C1`, with 0%. With `CN(C(=O)Cc1cccs1)C1CCN(c2ccccn2)CC1` the figure was 54.4%; with `CC(C)C1CCCN1CC(=O)NCc1ccc(OCC(N)=O)cc1` (stereo not drawn), 12.8%. `COc1cccc(-c2cc(C(=O)N3N=C(C)CC3(O)C(F)(F)F)[nH]n2)c1` (stereo not drawn): the INHIBITION is recorded as 38.3%. With `CC(=O)NCC1CCCN(C(=O)Cc2c(C)noc2C)C1` (stereo not drawn) the figure was -4.12%. Then `O=C(NCCC1COc2ccccc2O1)c1ccc(N2CC(O)C2)nc1` (stereo not drawn), with 59.5%; and `COc1ccc(CN2C[C@H]3CC[C@@H](C2)N(Cc2snnc2C)C3)cc1`, with 73.5%; and `Cc1cc(CNC(=O)CCc2c(C)nc3cc(O)nn3c2C)no1`, with 15.5%. With `Cc1cnc2cc(C3CCN(C(=O)c4ccncc4)CC3)[nH]c2n1` the figure was 38.8%; with `O=C(O)c1cc(S(=O)(=O)N2CCOc3ccccc32)cc(Cl)c1Cl`, 23.25%; with `Cc1nc(C)n(CC2CN(Cc3cccs3)Cc3nccn3C2)n1` (stereo not drawn), 47.4%. For `O=C(O)c1cc2c(nc1N1CCCC1)CCN(C1CCOCC1)CC2`, the INHIBITION is recorded as -15.3%. `COc1ccc(COCC(=O)N2CCCC(n3cncn3)C2)cc1` (stereo not drawn): the INHIBITION amounted to -9.76%. Then `Cc1ccc2c(n1)N(C)CCN(C(=O)NC1CC1)C2`, with 1.28%. Regarding `O=C(NCc1cn2c(n1)SCC2)c1ccc(CN2CCCCC2)cc1`, the INHIBITION was 29.2%. Consider `Cc1cc(CN(C)C(=O)NCc2ccccn2)no1`, for which the INHIBITION was found to be -22.8%.

On to `CC(C)OCc1ccccc1CNC(=O)C(C)(C)C`, for which the INHIBITION was determined as 68.6%.

On to `Cc1c(Cn2ccnc2-c2cc(CN(C)C)cs2)cnn1C`, for which the INHIBITION was 23.5%. As to `CC(CO)NC(=O)c1ccc(NCc2cc(C#N)ccc2F)cc1` (stereo not drawn), the INHIBITION was 26.8%. With `Cc1cccc(OC2CN(C(=O)C3CC(=O)N(C4CC4)C3)C2)c1` (stereo not drawn) the figure was 31.4%. Then `CN(C)C(=O)C1CCC2(CCN(Cc3cnn(C)c3)CC2)C1` (stereo not drawn), with 55.5%; and `CCN1CCCC(NC(=O)c2ccc(C)[nH]c2=O)C1` (stereo not drawn), with 55.5%; and `CCN(Cc1cnn(C)c1)C[C@H]1CC[C@@H](Cc2ccc(OC)nc2)O1`, with -22.3%. Turning to `CC(C)CCN1CCN(C(=O)c2c[nH]c(=O)[nH]2)CC1`, the INHIBITION is -16.8%. Then `Cc1cc(C)c2nc(CN3CCCC(c4cc[nH]n4)C3)cc(O)c2c1` (stereo not drawn), with 78.5%. Then `CN(Cc1cccnc1)C[C@@H]1OC[C@H]2CN(C(=O)C3CC3)CC[C@H]21`, with 76.2%; and `CCS(=O)(=O)NCCCNc1ncnc2cc(F)c(F)cc12`, with -30.5%. With `Cn1nc(CN2CCCCC2)c2c1CN(C(=O)c1cccc(Cl)c1)C2` the figure was -41.8%; with `Cc1nc(O)cc(CN2CC=C(c3cnn(C(C)(C)C)c3)CC2)n1`, -33.2%; with `O=C(NCC1(O)COCCN(Cc2cccc(O)c2)C1)c1cnccn1` (stereo not drawn), -25.3%. In the case of `CC(NC(=O)Nc1nccs1)C(=O)NC1CCCC1` (stereo not drawn), the INHIBITION is recorded as 40.2%. With `O=C1CO[C@@H]2CN(Cc3cccs3)C[C@H]2N1CC1CC1` the figure was 24.5%; with `COc1ccccc1CNC(C)c1ccc(-n2ccnc2)cc1` (stereo not drawn), 70.3%; with `Cc1cc(C)cc(NCCC(=O)NCc2cccnc2N(C)C)c1`, 23.7%. Then `c1cnnc(N2CCCC2CNCc2noc(C3CC3)n2)c1` (stereo not drawn), with -29.8%. With `Cc1cc(CN[C@@H](C)C(N)=O)c(C)s1`, the INHIBITION came to 16.3%. Regarding `Cc1cnc(C(=O)N2C[C@@H](NS(C)(=O)=O)[C@@H]3OCCC[C@@H]32)cn1`, the INHIBITION was determined as 35.7%. With `CCn1cc(CN2CCN(C(=O)N3CCOCC3)CC2)cn1` the figure was 43.4%; with `CNc1cc(CNC(=O)c2ccccc2OC)nc(-c2ccncc2)n1`, 23.4%.

For `c1cnc(N2CCC3(CCCN(CC4CC4)C3)CC2)nc1`, the INHIBITION is recorded as 61.1%. `c1cnc(-c2nn3c(CN4CCCCC4)nnc3s2)cn1`: the INHIBITION is listed as 6.83%. With `Cc1ccc(-c2nc(CN3CCOC(Cn4cccn4)C3)no2)cc1` (stereo not drawn) the figure was -13.5%; with `COCc1nc(Cn2c(C)cc(C(F)(F)F)cc2=O)no1`, 32.1%. With `O=C(c1ccsc1)N1CC[C@H]2C[C@@H](c3nnc(C4CC4)o3)O[C@@H]2C1` the figure was -1.64%. With `Cc1nnc(C(C)N(C)Cc2c(C)nn(-c3ccccc3)c2C)o1` (stereo not drawn) the figure was -10.8%; with `COc1cc(C)c(-c2ccc(F)c3c2OC(CN)C3)cc1C` (stereo not drawn), 55.1%.
